PubChem BioAssay (Tox21)
Records with an inconclusive call do not appear. The source made the active and inactive calls. Unless noted, calls follow the shape of the dose curve; as a rule, active = well fitted curve in the direction sought with a large enough effect in the repeat runs; inconclusive = weak or mixed curves; inactive = no such curve, though single readings can be large; an effect the other way counts as inactive or inconclusive.

Legend:
[1] = target: Estrogen receptor beta (Homo sapiens) (UniProt Q92731); test: qHTS assay to identify small molecule agonists of the estrogen receptor beta (ER-beta) signaling pathway (AID 1259377; active = well fitted activation curve with a large enough effect in the signal ratio in the repeat runs, not every such curve was filed as active; the % refers to the signal ratio; also: % is scaled to controls: 0 for no effect and ±100 for the full control effect)
Sequence of Estrogen receptor beta (Homo sapiens) (Q92731 whole entry, looked up): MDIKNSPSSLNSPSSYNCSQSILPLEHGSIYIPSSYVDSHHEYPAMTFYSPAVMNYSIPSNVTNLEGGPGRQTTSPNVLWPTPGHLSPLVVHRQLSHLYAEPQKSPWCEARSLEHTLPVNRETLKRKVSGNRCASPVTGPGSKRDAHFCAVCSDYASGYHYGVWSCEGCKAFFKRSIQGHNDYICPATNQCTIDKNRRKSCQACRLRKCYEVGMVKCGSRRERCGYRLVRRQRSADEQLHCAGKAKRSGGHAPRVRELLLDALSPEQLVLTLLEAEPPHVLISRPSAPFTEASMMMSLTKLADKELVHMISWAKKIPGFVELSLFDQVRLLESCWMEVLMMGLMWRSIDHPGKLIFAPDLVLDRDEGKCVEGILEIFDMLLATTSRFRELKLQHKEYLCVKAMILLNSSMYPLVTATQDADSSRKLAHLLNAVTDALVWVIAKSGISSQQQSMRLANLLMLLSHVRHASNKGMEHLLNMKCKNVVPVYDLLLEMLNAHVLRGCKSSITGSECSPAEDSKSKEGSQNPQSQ
How it was run: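 Reporter cells (HEK293T, ER-beta-UAS-bla) receive compounds or DMSO after a 6 hr pre-incubation. They then incubate 16 hr at 37C/5% CO2, and fluorescence from LiveBLAzer B/G substrate is measured after 2 hours at room temperature.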

[2] = target: Estrogen receptor beta (Homo sapiens) (UniProt Q92731); test: qHTS assay to identify small molecule antagonists of the estrogen receptor beta (ER-beta) signaling pathway (AID 1259378; active = well fitted inhibition curve with a large enough effect in the signal ratio in the repeat runs, not every such curve was filed as active; the % refers to the signal ratio; also: potency is read from the fitted curve at half-maximal effect; as to activity, negative = inhibition: % is scaled to controls: 0 for no effect and ±100 for the full control effect)
How it was run: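 Antagonist mode: compounds added to beta-lactamase reporter HEK293T ER-beta-UAS cells stimulated with E2 (1nM final), 16 hr at 37C. LiveBLAzer B/G FRET substrate, 2 hours room temperature, fluorescence read-out.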

[3] = qHTS assay to identify small molecule agonists of the androgen receptor (AR) signaling pathway in the presence of an antagonist - cell viability counter screen (AID 1259379); also: nearly all actives have a fitted effect of over 25% in size; also: potency is read from the fitted curve at half-maximal effect;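 as to activity change, negative = cytotoxicity: MDA-kb2 human breast cancer cells carrying an MMTV luciferase reporter; series mostly up to about 92 µM; % is scaled to controls: 0 for no effect and ±100 for the full control effect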
How it was run: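 Cells: MDA-kb2 (MMTV-luc, AR and GR elements), 3,000/well, 5 hr settle. Added: nilutamide 3.0uM final, then compounds (15 conc.). Incubation: 16 hr, 37C, no CO2. Read-out: CellTiter-Fluor, 1 hr, fluorescence.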

[4] = target: Androgen receptor (Homo sapiens) (UniProt P10275); test: qHTS assay to identify small molecule agonists of the androgen receptor (AR) signaling pathway in the presence of an antagonist (AID 1259381; calls by dose curve; also: % is scaled to controls: 0 for no effect and ±100 for the full control effect; nearly all actives have a fitted effect of over 15% in size)
Sequence of Androgen receptor (Homo sapiens) (P10275 whole entry, looked up): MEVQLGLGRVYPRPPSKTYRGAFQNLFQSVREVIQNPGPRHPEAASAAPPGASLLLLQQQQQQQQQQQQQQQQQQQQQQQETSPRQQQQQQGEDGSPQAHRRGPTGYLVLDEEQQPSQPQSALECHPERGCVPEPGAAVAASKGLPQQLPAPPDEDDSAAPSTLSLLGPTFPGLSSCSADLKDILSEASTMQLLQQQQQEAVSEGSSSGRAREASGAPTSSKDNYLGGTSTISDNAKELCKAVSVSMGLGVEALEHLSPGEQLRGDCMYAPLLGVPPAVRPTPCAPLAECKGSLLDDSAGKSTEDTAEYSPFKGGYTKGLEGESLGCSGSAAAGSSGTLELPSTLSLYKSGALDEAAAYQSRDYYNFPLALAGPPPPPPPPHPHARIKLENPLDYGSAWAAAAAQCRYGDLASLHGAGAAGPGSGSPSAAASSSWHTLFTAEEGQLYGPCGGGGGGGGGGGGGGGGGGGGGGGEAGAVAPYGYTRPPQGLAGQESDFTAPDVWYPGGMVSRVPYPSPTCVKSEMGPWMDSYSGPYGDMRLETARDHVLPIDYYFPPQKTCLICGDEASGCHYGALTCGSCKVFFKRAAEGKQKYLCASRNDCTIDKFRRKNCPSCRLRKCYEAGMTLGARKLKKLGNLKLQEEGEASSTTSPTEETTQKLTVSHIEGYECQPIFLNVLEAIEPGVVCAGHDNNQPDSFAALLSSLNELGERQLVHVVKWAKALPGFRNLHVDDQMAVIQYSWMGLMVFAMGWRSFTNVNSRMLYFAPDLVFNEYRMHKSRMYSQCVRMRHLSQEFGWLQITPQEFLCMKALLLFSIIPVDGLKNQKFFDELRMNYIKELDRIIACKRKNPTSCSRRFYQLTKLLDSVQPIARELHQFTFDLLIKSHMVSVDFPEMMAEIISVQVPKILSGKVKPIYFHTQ
How it was run: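 MDA-kb2 cells, 3,000/well, rested 5hr at 37C/0% CO2 → nilutamide 3.0uM final or buffer → compounds, 15 conc. → 16hr at 37C → ONE-Glo, 30min RT → luminescence.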

[5] = qHTS assay to identify small molecule antagonists of the estrogen receptor beta (ER-beta) signaling pathway - cell viability counter screen (AID 1259382); also: nearly all actives have a fitted effect of over 55% in size; also: potency is read from the fitted curve at half-maximal effect
How it was run: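 Cells: ER-beta-UAS-bla HEK293T, 2,000/well, 2% CS-FBS, 6 hr settle. Cpd + E2 (1nM final), 16 hr, 37C/5% CO2. Bla FRET substrate 2 hr RT, then CellTiter-Glo 30 min RT, luminescence.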

[6] = target: Estrogen receptor (Homo sapiens) (UniProt P03372); test: qHTS assay to identify small molecule agonists of the estrogen receptor alpha (ER-alpha) signaling pathway in the presence of an antagonist (AID 1259383; calls by dose curve; also: top concentration of the series differs between compounds; % is scaled to controls: 0 for no effect and ±100 for the full control effect; nearly all actives have a fitted effect of over 15% in size)
Sequence of Estrogen receptor (Homo sapiens) (P03372 whole entry, looked up): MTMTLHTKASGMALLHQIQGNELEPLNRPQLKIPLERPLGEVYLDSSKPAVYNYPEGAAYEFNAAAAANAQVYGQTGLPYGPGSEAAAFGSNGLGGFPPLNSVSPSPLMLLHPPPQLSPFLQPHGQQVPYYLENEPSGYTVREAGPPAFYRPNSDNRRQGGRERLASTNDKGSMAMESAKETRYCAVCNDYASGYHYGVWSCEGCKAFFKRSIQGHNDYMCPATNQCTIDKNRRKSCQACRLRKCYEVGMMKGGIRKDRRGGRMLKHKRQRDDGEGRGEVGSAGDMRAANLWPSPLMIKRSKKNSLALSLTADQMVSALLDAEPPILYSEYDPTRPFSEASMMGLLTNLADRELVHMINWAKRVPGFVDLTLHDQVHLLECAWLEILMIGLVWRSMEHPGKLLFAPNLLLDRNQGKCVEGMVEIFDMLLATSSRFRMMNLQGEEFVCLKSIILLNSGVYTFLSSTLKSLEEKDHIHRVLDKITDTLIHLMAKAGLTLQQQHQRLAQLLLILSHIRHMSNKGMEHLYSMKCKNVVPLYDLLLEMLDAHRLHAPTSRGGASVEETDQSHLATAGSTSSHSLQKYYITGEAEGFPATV
How it was run: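 VM7Luc4E2, endog. ER-alpha + 4×ERE-luc; charcoal-stripped FBS, phenol red-free, 5 d; 24hr plating; +10.0nM ICI-182,780 (final); cpds 15 conc, 22hr, 37C/5% CO2; ONE-Glo luminescence.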

[7] = qHTS assay to identify small molecule agonists of the estrogen receptor alpha (ER-alpha) signaling pathway in the presence of an antagonist - cell viability counter screen (AID 1259386);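 also: cells exposed to compounds for 22 h at 37 °C before the viability read; nearly all actives have a fitted effect of over 30% in size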; also: potency is read from the fitted curve at half-maximal effect
How it was run: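 VM7Luc4E2, stripped-serum pre-culture 5 d; 24hr plating; +ICI-182,780 10.0nM final; cpds 15 conc, 22hr, 37C/5% CO2; CellTiter-Fluor added at 21hr, fluorescence 1hr later.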

[8] = qHTS assay to identify small molecule agonists or antagonists of the thyroid stimulating hormone receptor (TSHR) signaling pathway - wild type cell line counter screen (AID 1259384; calls by dose curve; also: % is scaled to controls: 0 for no effect and ±100 for the full control effect)
How it was run: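 Counter screen in untransfected Hek293: compounds (15-point titration, triplicate) plus phosphodiesterase inhibitor Ro20-1724 added after 18 h plating; 30 min RT. Intracellular cAMP via competitive d2/cryptate immunoassay, 1 h incubation.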

[9] = target: Thyrotropin receptor (Homo sapiens) (UniProt P16473); test: qHTS assay to identify small molecule antagonists of the thyroid stimulating hormone receptor (TSHR) signaling pathway (AID 1259385; calls by dose curve; also: nearly all actives have a fitted effect of over 20% in size; also: potency is read from the fitted curve at half-maximal effect)
Sequence of Thyrotropin receptor (Homo sapiens) (P16473 whole entry, looked up): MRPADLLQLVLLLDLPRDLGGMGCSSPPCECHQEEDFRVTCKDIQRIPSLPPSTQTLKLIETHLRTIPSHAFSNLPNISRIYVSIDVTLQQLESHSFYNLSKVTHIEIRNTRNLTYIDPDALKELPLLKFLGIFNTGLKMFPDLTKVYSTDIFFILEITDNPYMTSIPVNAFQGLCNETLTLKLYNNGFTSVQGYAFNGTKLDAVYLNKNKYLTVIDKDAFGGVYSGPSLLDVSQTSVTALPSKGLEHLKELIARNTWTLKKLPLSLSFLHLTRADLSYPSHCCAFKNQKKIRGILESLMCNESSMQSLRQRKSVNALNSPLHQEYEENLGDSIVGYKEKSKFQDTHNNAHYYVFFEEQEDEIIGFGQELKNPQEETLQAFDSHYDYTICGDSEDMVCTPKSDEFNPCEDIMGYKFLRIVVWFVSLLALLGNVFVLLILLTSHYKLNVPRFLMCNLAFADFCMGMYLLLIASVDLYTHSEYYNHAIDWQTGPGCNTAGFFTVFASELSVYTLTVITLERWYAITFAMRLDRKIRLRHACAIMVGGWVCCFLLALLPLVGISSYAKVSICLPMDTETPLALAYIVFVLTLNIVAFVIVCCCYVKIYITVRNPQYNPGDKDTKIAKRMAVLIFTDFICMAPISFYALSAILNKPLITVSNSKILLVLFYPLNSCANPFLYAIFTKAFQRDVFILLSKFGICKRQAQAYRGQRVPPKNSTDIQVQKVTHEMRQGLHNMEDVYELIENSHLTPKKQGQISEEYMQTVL
How it was run: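 Antagonist mode: compound-treated TSHR-expressing HEK293 cells were stimulated with 1.5 ng/mL TSH (final) in presence of Ro20-1724 for 30 min at RT. HTRF cAMP detection after 1 h; each compound tested at 15 concentrations, triplicate.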

[10] = qHTS assay to identify small molecule agonists of the estrogen receptor beta (ER-beta) signaling pathway - cell viability counter screen (AID 1259380); also: potency is read from the fitted curve at half-maximal effect; nearly all actives have a fitted effect of over 30% in size
How it was run: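 HEK293T ER-beta-UAS-bla; 2% CS-FBS; 6 hr pre-plate, 16 hr cpd at 37C/5% CO2; LiveBLAzer read first, then CellTiter-Glo 30 min RT, luminescence.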

CC(=O)OCC(C)C
inactive: Potency [1] | Potency [2] | Potency [3] | Potency [4] | Potency [5] | Potency [6] | Potency [7]

CO[C@@H]1[C@@H](OC)[C@H](C)[C@@](O)(CC(=O)O)O[C@H]1[C@H](C)[C@H]1O[C@@]2(CC[C@@](C)([C@H]3CC[C@@](C)([C@@H]4O[C@@H]([C@H]5O[C@](C)(O)[C@H](C)C[C@@H]5C)C[C@@H]4OC4C[C@H](OC)[C@@H](OC)[C@H](C)O4)O3)O2)C[C@H](O)[C@H]1C (some centres not stated)
active: Potency [2] 11.9 µM | Potency [3] 1.68 µM | Potency [5] 2.66 µM | Potency [9] 18.8 µM | Potency [7] 2.37 µM
inactive: Potency [1] | Potency [6] | Potency [8]

COC1CCC=CO1 (configuration not stated)
inactive: Potency [1] | Potency [2] | Potency [3] | Potency [5] | Potency [6] | Potency [8] | Potency [9] | Potency [7]

C[C@@H]1C[C@H]2[C@@H]3CCC4=CC(=O)C=C[C@]4(C)[C@@]3(F)[C@@H](O)C[C@]2(C)[C@@]1(O)C(=O)COP(=O)(O)O
inactive: Potency [1] | Potency [2] | Potency [3] | Potency [5] | Potency [6] | Potency [8] | Potency [9] | Potency [7]

O=C1OC(=O)c2c(Br)c(Br)c(Br)c(Br)c21
inactive: Potency [1] | Potency [2] | Potency [3] | Potency [5] | Potency [8] | Potency [9] | Potency [7]

O=C1CC[C@@H](C(=O)O)N1
inactive: Potency [1] | Potency [2] | Potency [3] | Potency [4] | Potency [5] | Potency [8] | Potency [9] | Potency [7]

CSCC[C@H](NC(=O)[C@H](Cc1c[nH]c2ccccc12)NC(=O)CCNC(=O)OC(C)(C)C)C(=O)N[C@@H](CC(=O)O)C(=O)N[C@@H](Cc1ccccc1)C(N)=O
inactive: Potency [1] | Potency [2] | Potency [3] | Potency [5] | Potency [6] | Potency [8] | Potency [9] | Potency [7]

CCCCCCCCCCCCCCN(C)C
inactive: activation [1] -2.25% [at 19 µM] | activity, negative = inhibition [2] 3.58% [at 19 µM] | activity change, negative = cytotoxicity [3] -0.611% [at 19 µM] | activity change, negative = cytotoxicity [5] -7.95% [at 19 µM] | activation [6] 2.36% [at 19 µM] | cAMP activity change [8] -2.36% [at 18.9 µM, stronger effect = higher value] | activity change, negative = inhibition [9] -0.0954% [at 19 µM] | activity change, negative = cytotoxicity [7] -8.37% [at 19 µM]

SCCc1cnccn1
inactive: Potency [1] | Potency [2] | Potency [3] | Potency [5] | Potency [6] | Potency [8] | Potency [9] | Potency [7]

COC(=O)CC(C(C)=O)C(=O)OC (configuration not stated)
inactive: Potency [1] | Potency [2] | Potency [3] | Potency [4] | Potency [5] | Potency [6] | Potency [8] | Potency [9] | Potency [7]

[Cl][Nd]([Cl])[Cl]
inactive: Potency [1] | Potency [2] | Potency [3] | Potency [5] | Potency [8] | Potency [9] | Potency [7]

Cc1ccc(N(CC2=NCCN2)c2cccc(O)c2)cc1
inactive: Potency [1] | Potency [2] | Potency [3] | Potency [5] | Potency [6] | Potency [8] | Potency [9]

CC[C@H]1OC(=O)[C@H](C)[C@@H](O[C@H]2C[C@@](C)(OC)[C@@H](O)[C@H](C)O2)[C@H](C)[C@@H](O[C@@H]2O[C@H](C)C[C@H](N(C)C)[C@H]2O)[C@](C)(O)C[C@@H](C)C(=O)[C@H](C)[C@@H](O)[C@]1(C)O
inactive: Potency [1] | Potency [2] | Potency [3] | Potency [5] | Potency [8] | Potency [9] | Potency [7]

CCCCC(CC)COS(=O)(=O)O (configuration not stated)
inactive: Potency [1] | Potency [2] | Potency [3] | Potency [5] | Potency [6] | Potency [8] | Potency [9] | Potency [7]

CCCCCc1ccco1
active: Potency [2] 25.1 µM
inactive: Potency [1] | Potency [3] | Potency [5] | Potency [8] | Potency [9] | Potency [7]

O=C(O)CO
inactive: Potency [1] | Potency [2] | Potency [3] | Potency [5] | Potency [8] | Potency [9]

CC(=O)OCC1=C(C(=O)O)N2C(=O)[C@@H](NC(=O)CSc3ccncc3)[C@H]2SC1
inactive: Potency [1] | Potency [2] | Potency [3] | Potency [5] | Potency [8] | Potency [9]

CCCc1nc2c(C)cc(-c3nc4ccccc4n3C)cc2n1Cc1ccc(-c2ccccc2C(=O)O)cc1
inactive: Potency [1] | Potency [2] | Potency [3] | Potency [5] | Potency [6] | Potency [8] | Potency [9] | Potency [7]

CCN(CC)CCOc1ccccc1C(=O)CCc1ccccc1
active: Potency [10] 21.1 µM
inactive: Potency [1] | Potency [2] | Potency [3] | Potency [6] | Potency [8] | Potency [9] | Potency [7]

CC(C)(O)CCc1ccccc1
inactive: Potency [1] | Potency [2] | Potency [3] | Potency [5] | Potency [6] | Potency [8] | Potency [9]

CCOc1ncc(F)c(=O)[nH]1
inactive: Potency [1] | Potency [2] | Potency [3] | Potency [5] | Potency [6] | Potency [8] | Potency [9] | Potency [7]

CC(=O)OCC(=O)[C@@]1(OC(C)=O)[C@@H](C)C[C@H]2[C@@H]3C[C@H](F)C4=CC(=O)C=C[C@]4(C)[C@@]3(F)[C@@H](O)C[C@@]21C
inactive: Potency [1] | Potency [2] | Potency [3] | Potency [5] | Potency [8] | Potency [9] | Potency [7]

COc1ccc(-c2cc(C(F)F)nn2-c2ccc(S(N)(=O)=O)cc2)cc1F
inactive: Potency [1] | Potency [2] | Potency [3] | Potency [5] | Potency [6] | Potency [7]

O=C(O)c1cccc(C[C@@H]2COc3ccc(OCc4nc5cc(F)ccc5s4)cc3[C@@H]2O)c1
inactive: Potency [1] | Potency [2] | Potency [3] | Potency [5] | Potency [6] | Potency [8] | Potency [9]

CNCc1ccc(NC(=O)c2c[nH]c3c2C(=O)CCC3)cc1
inactive: Potency [1] | Potency [2] | Potency [3] | Potency [5] | Potency [8] | Potency [9]

Nc1ccc(S(=O)(=O)NCc2ccccc2)cc1
inactive: Potency [1] | Potency [2] | Potency [3] | Potency [5] | Potency [8] | Potency [9] | Potency [7]

Cc1oc(=O)oc1COC(=O)[C@@H]1N2C(=O)[C@@H](NC(=O)[C@H](N)c3ccccc3)[C@H]2SC1(C)C
inactive: Potency [1] | Potency [2] | Potency [3] | Potency [4] | Potency [5] | Potency [6] | Potency [8] | Potency [9] | Potency [7]

CCN(CC)CCNC(=O)c1cc(Cl)c(N)cc1OC
inactive: Potency [1] | Potency [2] | Potency [3] | Potency [5] | Potency [8] | Potency [9] | Potency [7]
